PubChem BioAssay AID1044 (The Scripps Research Institute Molecular Screening Center, 2008)
In all, about 16,000 compounds went through this assay and about 240 (1.5%) were called active. Cut-off read from the data, not from the text of the source: active = activation above about 80%; inactive = the rest. The full list was thinned out, with actives kept by preference.

These compounds were tested against Sphingosine 1-phosphate receptor 1 (Homo sapiens) (UniProt P21453) (assay: activates the human S1P1 receptor (AID 1044)). Settings: S1P1 agonist cell-based reporter assay; at 4.5 µM; stronger effect = higher value.
Chain of Sphingosine 1-phosphate receptor 1 (Homo sapiens) (P21453 whole entry, looked up): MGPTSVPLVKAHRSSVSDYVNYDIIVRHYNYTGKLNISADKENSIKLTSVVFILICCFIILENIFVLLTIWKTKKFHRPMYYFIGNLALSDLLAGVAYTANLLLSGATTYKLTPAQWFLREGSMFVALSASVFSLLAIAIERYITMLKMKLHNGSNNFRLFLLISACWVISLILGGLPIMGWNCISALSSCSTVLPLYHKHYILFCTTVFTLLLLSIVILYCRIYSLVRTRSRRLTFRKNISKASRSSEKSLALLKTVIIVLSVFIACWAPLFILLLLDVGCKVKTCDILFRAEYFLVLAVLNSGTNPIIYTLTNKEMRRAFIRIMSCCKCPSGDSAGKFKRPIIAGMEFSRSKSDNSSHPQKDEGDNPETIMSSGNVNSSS

**Q.** With Cn1ncc(Br)c1NC(=O)C(C)(C)C as the compound, how does the activation read?
**A.** 1.4% (inactive)

**Q.** For CN(C)/C=C/C(=O)c1cc(C(C)(C)C)cc(C(C)(C)C)c1O, which activation is on record?
**A.** 19.8% (inactive)

**Q.** How did the activation turn out when CC(C)S(=O)(=O)c1cscc1N/C=C(/C#N)C(=O)c1cccs1 was run?
**A.** 21.3% (inactive)

**Q.** How did the activation turn out when CC1=C(C(=O)O)N2C(=O)[C@H](NC(=O)[C@@H](N)c3ccccc3)C2SC1 (some centres not stated) was run?
**A.** 8.53% (inactive)

**Q.** CC(C)S(=O)(=O)/C(C#N)=C/c1ccccc1OC(F)(F)F was tested. Which activation did it give?
**A.** -23.8% (inactive)

**Q.** For COc1cccc(C(=O)c2sc3nsc(SCc4ccc(F)cc4)c3c2N)c1, which activation is on record?
**A.** 50.7% (inactive)

**Q.** With CC(=O)Nc1ccc(S(=O)(=O)NNc2c(Cl)cncc2Cl)cc1Cl as the compound, how does the activation read?
**A.** 80.4% (active)

**Q.** With CCOC(=O)Cc1nc(N)ncc1C(=O)OCC as the compound, how does the activation read?
**A.** -10.1% (inactive)

**Q.** With COc1ccc(/C=C(\NC(=O)c2ccccc2)C(=O)N/N=C/c2ccc3c(c2)OCO3)cc1 as the compound, how does the activation read?
**A.** 7.34% (inactive)

**Q.** For CCOC(=O)c1c(NC(=S)NC)sc2c1CCCC2, which activation is on record?
**A.** -16.5% (inactive)

**Q.** With Cc1nc2cc3c(cc2s1)OCO3 as the compound, how does the activation read?
**A.** 2.86% (inactive)

**Q.** How did the activation turn out when O=C(NCc1cc2ccccc2s1)C1CN(C(c2ccccc2)c2ccccc2)C1 was run?
**A.** -7.79% (inactive)

**Q.** With Cc1nc(C)c(-c2ccnc(-c3ccc(Cl)cc3)n2)s1 as the compound, how does the activation read?
**A.** -14.5% (inactive)

**Q.** For COc1ccc(CCNCC(O)Cn2ccc3ccccc32)cc1OC (configuration not stated), which activation is on record?
**A.** 5.51% (inactive)

**Q.** With CCO/N=C\c1nn(S(C)(=O)=O)cc1Br as the compound, how does the activation read?
**A.** -3.43% (inactive)

**Q.** With CC1(NC(=O)OCc2ccccc2)CC1NC(=O)OCc1ccccc1 (configuration not stated) as the compound, how does the activation read?
**A.** 11.9% (inactive)

**Q.** CCOC(=O)N/N=C(\C)c1cccc(NC(C)=O)c1 was tested. Which activation did it give?
**A.** 3.43% (inactive)

**Q.** Which activation does the source give for COc1ccc(OC)c(CNC(=O)Cc2cccs2)c1 here?
**A.** 2.66% (inactive)

**Q.** For CCCCc1c(COC)nc(-c2ccc(Cl)cc2)[nH]c1=O, which activation is on record?
**A.** -10.5% (inactive)

**Q.** For NNC(=O)c1csc(COc2ccc(C3SCCS3)cc2)n1, which activation is on record?
**A.** 83% (active)

**Q.** How did the activation turn out when CCOC(=O)c1c(NS(=O)(=O)c2cccc3nsnc23)sc(C)c1C was run?
**A.** 117% (active)

**Q.** How did the activation turn out when S=C(SCc1ncon1)N1CCSCC1 was run?
**A.** -1.22% (inactive)

**Q.** Cc1ccc([N+](=O)[O-])c(C(=O)NCC(=O)O)c1 was tested. Which activation did it give?
**A.** -20% (inactive)

**Q.** How did the activation turn out when O=C1CC(c2ccccc2)C(=O)N1Cc1cccs1 (configuration not stated) was run?
**A.** 1.62% (inactive)

**Q.** How did the activation turn out when NNC(=O)c1cc2ccccc2s1 was run?
**A.** 8.06% (inactive)

**Q.** Cc1csc(/N=C/N(C)C)c1C#N was tested. Which activation did it give?
**A.** -3.89% (inactive)

**Q.** Which activation does the source give for Cc1nc(-c2ccc(NC(=O)COCC(=O)O)cc2)cs1 here?
**A.** -4.96% (inactive)

**Q.** How did the activation turn out when CN1CCN(c2ccc(NC(=O)c3ccccc3)cc2)CC1 was run?
**A.** 15.7% (inactive)

**Q.** How did the activation turn out when Cc1nc(C(F)(F)F)ccc1C(=O)NCCNc1ncccc1C(F)(F)F was run?
**A.** 3.52% (inactive)

**Q.** Which activation does the source give for O=c1oc2c3ccccc3c3oc(=O)sc3c2s1 here?
**A.** 11% (inactive)

**Q.** For Cc1nn(S(=O)(=O)c2ccc(Cl)cc2)cc1-c1ccccc1, which activation is on record?
**A.** -1.3% (inactive)

**Q.** With COC(=O)c1sccc1Oc1ccc(Cl)cc1[N+](=O)[O-] as the compound, how does the activation read?
**A.** 13.2% (inactive)

**Q.** Cc1cc(Cl)ccc1NC(=S)NNC(=S)Nc1ccc(F)cc1 was tested. Which activation did it give?
**A.** 25.2% (inactive)

**Q.** How did the activation turn out when O=C(CCN1CCN(C(c2ccccc2)c2ccccc2)CC1)c1ccccc1 was run?
**A.** 1.07% (inactive)

**Q.** With CCOC(=O)c1sc(SCCS(=O)(=O)c2ccc(Cl)cc2)c(C#N)c1-c1ccccc1 as the compound, how does the activation read?
**A.** -6.04% (inactive)

**Q.** Which activation does the source give for CCOC(=O)O/N=C(\N)c1ccc(Cl)cc1 here?
**A.** 3.02% (inactive)

**Q.** Cc1nc(C(F)(F)F)ccc1NC(=O)/C=C\C(=O)O was tested. Which activation did it give?
**A.** -31% (inactive)

**Q.** How did the activation turn out when COC(=O)c1ccccc1NC(=S)NNC(=O)c1ccc([N+](=O)[O-])cc1 was run?
**A.** -4.53% (inactive)

**Q.** For CC(=O)c1cc([N+](=O)[O-])c(NC2CCCCC2)s1, which activation is on record?
**A.** -14.1% (inactive)

**Q.** Which activation does the source give for COc1ccc(C2CC(c3cccs3)=Nc3ccccc3S2)c(Cl)c1OC (configuration not stated) here?
**A.** 1.73% (inactive)

**Q.** How did the activation turn out when NC(N)=N/C(N)=N/c1nnc(C(F)(F)F)s1 was run?
**A.** -5% (inactive)

**Q.** With O=C(NCCO)NCCSc1ccc(F)cc1 as the compound, how does the activation read?
**A.** -13.1% (inactive)

**Q.** For O=C(O)CC(CC(=O)Oc1ccccc1N1CCCCC1)c1ccccc1 (configuration not stated), which activation is on record?
**A.** -2.68% (inactive)

**Q.** With Cc1nc(C(=O)NNC(=S)Nc2ccccc2C(F)(F)F)cs1 as the compound, how does the activation read?
**A.** -8.43% (inactive)

**Q.** With O=C1c2ccccc2O[C@@H](c2ccccc2)[C@@H]1NC1CCCCC1 as the compound, how does the activation read?
**A.** 75.6% (inactive)

**Q.** For NC(CC(=O)O)c1ccccc1 (configuration not stated), which activation is on record?
**A.** 6.64% (inactive)

**Q.** For O=[N+]([O-])c1ccc(-c2ccc(I)cc2)cc1, which activation is on record?
**A.** 1.05% (inactive)

**Q.** O=S(=O)(Oc1cccc(C(F)(F)F)c1)c1cc(S(=O)(=O)c2ccccc2)cs1 was tested. Which activation did it give?
**A.** 4.61% (inactive)

**Q.** With CS/C(N)=N/N=C/c1cccs1 as the compound, how does the activation read?
**A.** -0.53% (inactive)

**Q.** CCOC(=O)c1c(-c2ccco2)csc1NC(=O)Nc1ccc(Cl)cc1 was tested. Which activation did it give?
**A.** -5.82% (inactive)

**Q.** Which activation does the source give for O=C(CSc1ccc(Cl)cc1)NCCSCc1ccco1 here?
**A.** 3.06% (inactive)

**Q.** CNC(=O)NNC(=O)Cn1nnc(N2CCCCC2)n1 was tested. Which activation did it give?
**A.** -5.59% (inactive)

**Q.** With COC(=O)c1ccc(S(=O)(=O)NNC(=O)c2cn3cc(C(F)(F)F)cc(Cl)c3n2)n1C as the compound, how does the activation read?
**A.** -20.2% (inactive)

**Q.** Cc1ccc(S(=O)(=O)NC(=O)NCCSCc2ccco2)cc1 was tested. Which activation did it give?
**A.** -7.47% (inactive)

**Q.** CNC(=O)c1ccccc1Sc1ccccc1C(=O)NC was tested. Which activation did it give?
**A.** -10.2% (inactive)

**Q.** For C/C(=N\NC(N)=S)c1cc2cc(Cl)ccc2o1, which activation is on record?
**A.** 7.17% (inactive)

**Q.** O=C(Nc1ccccc1C(=O)NCc1c(F)cccc1Cl)c1ccccc1Cl was tested. Which activation did it give?
**A.** 15.3% (inactive)

**Q.** For CSC(=Nc1ccccc1C(F)(F)F)N1CCCC1, which activation is on record?
**A.** 62.5% (inactive)

**Q.** With Cc1noc(C)c1C(=O)N1CCOCC1 as the compound, how does the activation read?
**A.** -1.85% (inactive)

**Q.** COC(=O)C1=C(NNc2ccccc2)CSC1 was tested. Which activation did it give?
**A.** 6.31% (inactive)

**Q.** How did the activation turn out when CSc1nc2c(c(/C=C/c3ccccc3)c1C#N)CCC2 was run?
**A.** -18.1% (inactive)

**Q.** With Cc1cc(C)n(/N=c2\sc(-c3ccccc3)cn2C2CC3C=CC2C3)c(=O)c1C#N (configuration not stated) as the compound, how does the activation read?
**A.** -8.12% (inactive)

**Q.** O=C1c2ccccc2C(=O)N1CCCN1CCN(Cc2c(F)cccc2Cl)CC1 was tested. Which activation did it give?
**A.** -0.27% (inactive)

**Q.** Which activation does the source give for CC1(C)C=Cc2cc(-c3noc(-c4ccccc4)n3)ccc2O1 here?
**A.** 96.3% (active)

**Q.** CC1(C)CCc2cc(-c3ccnc(SCC(=O)c4ccccc4)n3)ccc2O1 was tested. Which activation did it give?
**A.** -11.3% (inactive)

**Q.** For O=[N+]([O-])c1ccc(-c2nnnn2Cc2c(Cl)cccc2Cl)cc1, which activation is on record?
**A.** 38.8% (inactive)

**Q.** With O=C(O)Cc1csc(NC(=O)CSc2nnnn2-c2ccc(O)cc2)n1 as the compound, how does the activation read?
**A.** 0.38% (inactive)

**Q.** Which activation does the source give for Fc1cccc(Cl)c1CN1CCN(c2ncnc3scc(-c4cccs4)c23)CC1 here?
**A.** 10.1% (inactive)

**Q.** With N#Cc1cn(C2CCCCC2)c(=O)[nH]c1=O as the compound, how does the activation read?
**A.** 15.6% (inactive)

**Q.** For O=C1NC(=O)c2cc([N+](=O)[O-])c(Sc3c(Cl)cccc3Cl)cc21, which activation is on record?
**A.** 16.5% (inactive)

**Q.** Cc1onc(-c2ccccc2)c1C(=O)Sc1ccc(C(F)(F)F)cn1 was tested. Which activation did it give?
**A.** -5.64% (inactive)

**Q.** Clc1ccc(-c2csc(N/N=C\c3ccn[nH]3)n2)cc1 was tested. Which activation did it give?
**A.** 8.84% (inactive)

**Q.** How did the activation turn out when CC(=O)c1ccc(NC(=O)OC2CCSC2)cc1 (configuration not stated) was run?
**A.** -3.04% (inactive)

**Q.** Which activation does the source give for COc1cc(CCN=Cc2ccccc2O)c([N+](=O)[O-])cc1OC here?
**A.** -11.4% (inactive)

**Q.** How did the activation turn out when O=c1oc2ccc(Cl)cc2cc1-c1ccc([N+](=O)[O-])cc1 was run?
**A.** -9.38% (inactive)

**Q.** With CC1CC(NC(=O)/C(C#N)=C/c2ccc[nH]2)CC(C)(C)C1 (configuration not stated) as the compound, how does the activation read?
**A.** -5.85% (inactive)

**Q.** How did the activation turn out when O=S(=O)(O)c1ncccn1 was run?
**A.** 3.74% (inactive)
